This is an account of results in the supplement of paper PMC11006884.

Of roughly 6,500 targets only a part is listed; those with a hit were picked by preference. About 2% of all pairs of compound and target were hits.

Compound in the test: COC(=O)C#Cc1ccccc1 [methyl 3-phenylpropiolate]
The test is described as follows: log2 ratio of iodoacetamide-alkyne labeling of the cysteine site, DMSO over compound (competition); higher = stronger covalent engagement of the cysteine by the compound, active = 1 or more. Particulars: 500 µM; treatment time 1 h; system: HEK293T cell lysate. In short, it runs like this:
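For each cysteine, the log2 competition ratio is mean control-channel reporter intensity over mean compound-channel reporter intensity. HEK293T lysate (2 mg/mL) was exposed to vehicle or electrophile (500 µM, 1 h, ambient temperature), labelled with iodoacetamide alkyne (1 h), clicked to sCIP-TMT reagents, digested overnight with trypsin at 37 °C, streptavidin-enriched and analysed by Orbitrap Eclipse LC-MS/MS with FAIMS and FragPipe. Cysteines quantified in only one of three replicates, each with duplicate channels, were excluded.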
As to PNPLA6 C409 (UniProt Q8IY17), the “log2 ratio of iodoacetamide-alkyne labeling” value (“log2 ratio” for short) was 0.4 (inactive).

Turning to CAND1 C1153 (UniProt Q86VP6), the “log2 ratio” value was 0.443 (inactive).

Turning to NAT14 C108 (UniProt Q8WUY8), the “log2 ratio” value is 1.05 (active).

Take RPL36AL C72 (UniProt Q969Q0): the “log2 ratio” value was 0.0561 (inactive).

Consider UniProt Q96HE7_C241, for which the “log2 ratio” value is 0.0793 (inactive).

With HDAC2 C417 (UniProt Q92769), the “log2 ratio” value was 0.126 (inactive).

In the case of UniProt Q7Z4H7_C885, the “log2 ratio” value is 0.286 (inactive).

Regarding UBR4 C1450 (UniProt Q5T4S7), the “log2 ratio” value was 0.138 (inactive).

For WDR19 C1332 (UniProt Q8NEZ3), the “log2 ratio” value was 0.441 (inactive).

In the case of SETD7 C200 (UniProt Q8WTS6), the “log2 ratio” value was 0.34 (inactive).

With SND1 C96 (UniProt Q7KZF4), the “log2 ratio” value was 0.115 (inactive).

For the target THOC2 C743 (UniProt Q8NI27), the “log2 ratio” value was 0.442 (inactive).

As for UniProt Q7Z5K2_C251, the “log2 ratio” value is 0.11 (inactive).

Regarding ZFYVE16 C292 (UniProt Q7Z3T8), the “log2 ratio” value was 0.185 (inactive).

As for UniProt Q8WYL5_C626, the “log2 ratio” value is 1.19 (active).

As to UniProt Q5VSL9_C418, the “log2 ratio” value is 1.22 (active).

For UniProt Q6PJG6_C720, the “log2 ratio” value is 0.324 (inactive).

As for CEP135 C316 (UniProt Q66GS9), the “log2 ratio” value is 0.0231 (inactive).

For the target NCAPG C202 (UniProt Q9BPX3), the “log2 ratio” value is 0.0426 (inactive).

On to RSBN1L C280 (UniProt Q6PCB5), for which the “log2 ratio” value is 0.649 (inactive).

On to PHF3 C1616 (UniProt Q92576), for which the “log2 ratio” value is 1.14 (active).

Take USP28 C142 (UniProt Q96RU2): the “log2 ratio” value is 1.47 (active).

On to NEK9 C11 (UniProt Q8TD19), for which the “log2 ratio” value is 1.21 (active).

Take RNF25 C360 (UniProt Q96BH1): the “log2 ratio” value is 1.07 (active).

For the target ATXN7L3B C75 (UniProt Q96GX2), the “log2 ratio” value is 1.03 (active).

For the target IRF2BP2 C40 (UniProt Q7Z5L9), the “log2 ratio” value is 0.276 (inactive).

Consider FIGNL1 C200 (UniProt Q6PIW4), for which the “log2 ratio” value was 1.08 (active).

Turning to ZNF746 C425 (UniProt Q6NUN9), the “log2 ratio” value is 0.385 (inactive).

GTF3C2 C608 (UniProt Q8WUA4): the “log2 ratio” value was 0.147 (inactive).

As to APIP C97 (UniProt Q96GX9), the “log2 ratio” value is 0.129 (inactive).

Take POM121 C461 (UniProt Q96HA1): the “log2 ratio” value is 0.43 (inactive).

As for TMCO6 C57 (UniProt Q96DC7), the “log2 ratio” value was 0.394 (inactive).

As for HDHD3 C243 (UniProt Q9BSH5), the “log2 ratio” value was 0.16 (inactive).

On to ZGPAT C377 (UniProt Q8N5A5), for which the “log2 ratio” value was 0.342 (inactive).

UniProt Q96GD4_C234: the “log2 ratio” value was 0.62 (inactive).
